From PubChem BioAssay (Tox21)
Values joined by “and” are separate entries in the source; they are usually repeats but may differ in a detail not shown here. Equal entries are not always repeated. Results filed as inconclusive are left out. Where a call stands in place of a potency, no number is given. Where a structure was tested more than once in an assay, its records may differ in their call. Active and inactive are the calls of the source. Calls come from the whole dose curve.
Potency is the fitted concentration of half-maximal effect.

Assay: Nuclear factor erythroid 2-related factor 2/antioxidant responsive element (Nrf2/ARE) small molecule agonists: luciferase reporter gene qHTS assay in human keratinocytes (AID 1919969); note: nearly all actives have a fitted effect of over 35% in size
Conditions: KeratinoSens HaCaT ARE-luciferase, luminescence, 24 h; series mostly up to 92.4 µM
Text: National Center for Advancing Translational Sciences [NCATS]
Division of Preclinical Innovation [DPI]
U.S. Environmental Protection Agency [EPA]
National Institutes of Environmental Health Sciences [NIEHS]
National Toxicology Program [NTP]
U.S. Food and Drug Administration [FDA]
Oxidative stress has been implicated in the pathogenesis of a variety of diseases ranging from cancer to neurodegeneration. The antioxidant response element (ARE) signaling pathway plays an important role in the amelioration of oxidative stress. The KeratinoSens (Givaudan, Switzerland) is an in vitro test method which quantifies luciferase induction as a measure of activation of Keap1-Nrf2-antioxidationt/electrophile response element (ARE) dependant pathway in HaCaT human keratinocytes stably transfected with a selectable plasmid. The KeratinoSens assay is a cell-based assay with a reporter cell line to detect potential skin sensitizers by their ability to induce the Nrf2/ARE-response. The activation of the report gene under culture conditions can be detected by ONE-Glo Luciferase Assay System (Promega, Madison, WI). This cell line has been used to screen the Tox21 10K compound library to identify agonists that induce oxidative stress. The cytotoxicity of the Tox21 compound library against the KS-ARE cell line was tested in parallel by measuring the cell viability using CellTiter- Fluor assay system (Promega, Madison, WI) in the same wells.
HaCaT derived cell line KeratinoSens were dispensed at 1,500 cells/5uL/well in 1536-well white wall/solid bottom plates using a Multidrop Combi (ThermoFisher Scientific, Waltham, MA) dispenser. After the assay plates were incubated at 37 C/5% CO2 for 5 h, 23 nL of compounds dissolved in DMSO, positive controls or DMSO only was transferred to the assay plate by a pintool workstation (Kalypsys, San Diego, CA). The plates were incubated at 37 C/5% CO2 for 23 h, followed by addition of 1uL/well of CellTiter-Fluor reagent into the assay plates using a Flying Reagent Dispenser (Aurora Discovery, San Diego, CA) for cell viability readout that measures cytotoxicity. After 1 h incubation at 37 C/5% CO2 the fluorescence intensity was measured using a ViewLux (PerkinElmer, Shelton, CT) plate reader. Then 4uL/well of One-Glo were added using a Flying Reagent Dispenser. After the plates were incubated at room temperature for 30 min, the luminescence intensity in the assay plates was measured using ViewLux plate reader.
In the case of `CCCCc1c(C)nc(NCC)[nH]c1=O`, the Potency is reported as “inactive”. In the case of `COc1cc(-c2ccc(N)c(OC)c2)ccc1N`, the Potency is reported as “inactive”. With `CC(C)(c1ccccc1)c1ccc(O)c(C(C)(C)c2ccccc2)c1` the Potency was “inactive and 7.7 µM (active)”. With `Cc1ccc(N)c(C)c1` the Potency was “inactive”. With `O=NN1CCCCCC1` the Potency was “inactive”. For `COc1cccc(C=O)c1`, the Potency was “inactive”. For `C1CC2OC2CC1C1CO1` (stereo not given), the Potency was “inactive”. In the case of `CC[n+]1c(-c2ccccc2)c2cc(N)ccc2c2ccc(N)cc21`, the Potency is reported as “inactive and 10.6 µM (active)”. With `CCOP(OCC)OCC` the Potency was “inactive”. In the case of `C=CC(=O)OC(C)(C)C`, the Potency is reported as “inactive”. With `CC(C)CC(C)(c1ccc(O)cc1)c1ccc(O)cc1` the Potency was “inactive”. In the case of `O=C(O)c1ccc(=O)[nH]c1`, the Potency is reported as “inactive”. In the case of `Clc1ccc(C(c2ccc(Cl)cc2)C(Cl)Cl)cc1`, the Potency is reported as 15.6 µM (active) and inactive. In the case of `CNC(=O)O/N=C/C(C)(C)S(C)=O` (stereo not given), the Potency is reported as “inactive”. For `ClCCN1CCOCC1`, the Potency was “inactive”. In the case of `N#Cc1ccc(O)cc1`, the Potency is reported as “inactive”. In the case of `ClC(Cl)=C(c1ccc(Cl)cc1)c1ccc(Cl)cc1`, the Potency is reported as “inactive”. In the case of `CCC1(CC)C(=O)C=CNC1=O`, the Potency is reported as “inactive”. For `CCCCC(CC)COC(=O)c1c(Br)c(Br)c(Br)c(Br)c1C(=O)OCC(CC)CCCC` (stereo not given), the Potency was “inactive”. With `Cc1ccc(N)cc1` the Potency was “inactive and 48.6 µM (active)”. In the case of `CCOP(=S)(OCC)OP(=S)(OCC)OCC`, the Potency is reported as “inactive”. In the case of `C=CC(=O)OCC(C)C`, the Potency is reported as “inactive”. For `NCC(O)c1ccc(O)cc1` (stereo not given), the Potency was “inactive”. For `Sc1ccccc1Cl`, the Potency was “inactive”. In the case of `[O-][Cl+2]([O-])O`, the Potency is reported as “inactive”. For `CC(Cl)CCl` (stereo not given), the Potency was “inactive”. With `O=C(CCl)c1ccc(Cl)cc1Cl` the Potency was 60.8 µM (active) and 11.9 µM (active). With `COc1ccc(N)cc1` the Potency was “inactive and 68 µM (active)”. With `O=[N+]([O-])O[C@H]1CO[C@H]2[C@@H]1OC[C@H]2O[N+](=O)[O-]` the Potency was “inactive”. In the case of `CCN(CC)C(=O)SCc1ccc(Cl)cc1`, the Potency is reported as “inactive”. In the case of `O=NN1CCCCC1`, the Potency is reported as “inactive”. For `ClC(Cl)(Cl)C(Cl)(Cl)Cl`, the Potency was “inactive”. For `O=c1[nH]c(=O)n(Cl)c(=O)n1Cl`, the Potency was “inactive”. With `Cc1cc(Cl)ccc1OC(C)C(=O)O` (stereo not given) the Potency was “inactive”. For `COc1ccc2c(c1OC)C(=O)O[C@@H]2[C@H]1c2cc3c(cc2CCN1C)OCO3`, the Potency was “inactive”. With `Cc1cc(Cl)ccc1O` the Potency was “inactive”. With `CC(C)OC(=O)Nc1cccc(Cl)c1` the Potency was “inactive”. With `COP(=O)(OC)OC=C(Cl)Cl` the Potency was 55 µM (active) and inactive. With `CN(C)CCc1ccc(O)cc1` the Potency was “inactive”. In the case of `Clc1nc(Cl)nc(Cl)n1`, the Potency is reported as “inactive”.
